The values below come from PubChem BioAssay (NCATS).

Results filed as inconclusive are left out. Values without a mark were called inactive. Activity calls are given as the source filed them. Calls follow the shape of the dose curve; as a rule, active = well fitted inhibition curve with a large enough effect; inconclusive = small, poorly fitted or top-dose-only effect; inactive = flat fitted curve, though single readings scatter.
Potency is read from the fitted curve at half-maximal effect.

The first experiment deals with GB4. As to the kind of experiment: qHTS profiling for inhibitors of Plasmodium falciparum proliferation (AID 504749). Also: nearly all actives have a fitted effect of over 60% in size.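 As to activity, negative = inhibition: 0% = DMSO vehicle and full inhibition = artemisinin control.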 Particulars: P. falciparum in erythrocytes, SYBR Green DNA, 72 h; series mostly up to 28.7 µM; activity, negative = inhibition: at the top concentration. In outline: (§1)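 Readout was DNA-dye fluorescence from lysed cultures, ex 485/em 535 nm. Parasitized red cells had grown 72 h with compound; data scaled between 0.29 uM artemisinin and DMSO wells and corrected using vehicle-only plates.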
For orientation: In qHTS, concentration-response curves come from the screen itself.
Consider `S=C=Nc1ccc(N=C=S)cc1`, for which the “activity, negative = inhibition” value is -2.6%.
On to `N=C(N)n1cccn1`, for which the “activity, negative = inhibition” value was -15.7%.
As to `Cc1cccc(C)c1NC(=O)NC1=CCCN1C`, the “activity, negative = inhibition” value was 2.13%.
Turning to `Cc1cc(-c2ccc(N=Nc3ccc4c(S(=O)(=O)O)cc(S(=O)(=O)O)c(N)c4c3O)c(C)c2)ccc1N=Nc1ccc2c(S(=O)(=O)O)cc(S(=O)(=O)O)c(N)c2c1O`, the “activity, negative = inhibition” value was 0.741%.
Same read-out and setting: with `O=P(O)(O)O` the figure was 0.704%.
Consider `CN(CCO)CC(O)Cn1cnc2c1c(=O)n(C)c(=O)n2C` (stereo not drawn) (tested in a mixture with another compound), for which the “activity, negative = inhibition” value was -0.144%.
For the molecule `O=C(O)Cc1cc(I)c(Oc2ccc(O)c(I)c2)c(I)c1`, the “activity, negative = inhibition” value was -6.59% [at 12.8 µM].
Consider `COC1=C(OC)C(=O)C(C/C=C(\C)CC/C=C(\C)CC/C=C(\C)CC/C=C(\C)CC/C=C(\C)CC/C=C(\C)CC/C=C(\C)CC/C=C(\C)CC/C=C(\C)CCC=C(C)C)=C(C)C1=O`, for which the “activity, negative = inhibition” value is -2.19%.
Consider `CN=C1C=CC(=C(c2ccc(N(C)C)cc2)c2ccc(N(C)C)cc2)C=C1`, for which the Potency was 675 nM (active).
As to `CCOc1ccc(S(=O)(=O)O)c2cccnc12`, the “activity, negative = inhibition” value was -0.404%.
`FC(F)(F)COCC(F)(F)F`: the “activity, negative = inhibition” value was -4.56%.
As for `O=C(O)[C@H]1C(=CCO)O[C@H]2CC(=O)N12`, the “activity, negative = inhibition” value is -6.7%.
Consider `CC1CC(O)CC(C)(C)C1` (stereo not drawn), for which the “activity, negative = inhibition” value was -0.0101%.
For the molecule `Cc1ncc(C[n+]2csc(CCOP(=O)(O)O)c2C)c(N)n1`, the “activity, negative = inhibition” value was -2.9%.
As to `CCCCO`, the “activity, negative = inhibition” value is -0.381%.
With `CCOC(=S)SSC(=S)OCC`, the “activity, negative = inhibition” value was -2.22%.
On to `N[C@H](CC(=O)O)C(=O)O`, for which the “activity, negative = inhibition” value was 8.7%.
On to `CCC(C(=O)NC(N)=O)c1ccccc1` (stereo not drawn), for which the “activity, negative = inhibition” value was 1.68%.
`CCN(CC)CCOC(=O)c1cccnc1`: the “activity, negative = inhibition” value is -6.54%.
Take `NC(=S)NS(=O)(=O)c1ccc(N)cc1`: the “activity, negative = inhibition” value was 0.964%.
For `COc1cc2c(cc1OC)[C@@H](Cc1cc(OC)c(OC)c(OC)c1)[N+](C)(CCCOC(=O)CC/C=C/CCC(=O)OCCC[N+]1(C)CCc3cc(OC)c(OC)cc3[C@H]1Cc1cc(OC)c(OC)c(OC)c1)CC2` (stereo partly drawn), the “activity, negative = inhibition” value was -7.29%.
The same measure, in the same setting: with `Cc1ncc(COP(=O)(O)O)c(CN)c1O` the figure was 1.5%; with `C[C@H](N)C(=O)N[C@@H](C)P(=O)(O)O`, 0.691%; with `CO[C@H]1C[C@@H]2CC[C@@H](C)[C@@](O)(O2)C(=O)C(=O)N2CCCC[C@H]2C(=O)O[C@H]([C@H](C)C[C@@H]2CC[C@@H](OC(=O)C(C)(CO)CO)[C@H](OC)C2)CC(=O)[C@H](C)/C=C(\C)[C@@H](O)[C@@H](OC)C(=O)[C@H](C)C[C@H](C)/C=C/C=C/C=C/1C`, -8.49%.
For the molecule `CC1=C(/C=C/C(C)=C/C=C/C(C)=C/C(=O)Oc2c(C)c(C)c3c(c2C)CC[C@@](C)(CCC[C@H](C)CCC[C@H](C)CCCC(C)C)O3)C(C)(C)CCC1`, the “activity, negative = inhibition” value was -4.54%.
`CCCCCCCCCCCCCC(=O)OCC(COP(=O)([O-])OCC[N+](C)(C)C)OC(=O)CCCCCCCCCCCCC` (stereo not drawn): the “activity, negative = inhibition” value is -2.79%.
Turning to `CC(C)c1ncc([N+](=O)[O-])n1C`, the “activity, negative = inhibition” value is -4.01%.
As for `NC(=O)[C@@H]1CCCN1C(=O)[C@H](Cc1cnc[nH]1)NC(=O)[C@@H]1CCC(=O)N1`, the “activity, negative = inhibition” value was -2.23%.
Regarding `Cc1ccccn1`, the “activity, negative = inhibition” value was -0.625%.
As for `Nc1nccs1`, the “activity, negative = inhibition” value was -3.82%.
`O=C(NCCNCC(O)COc1ccc(O)cc1)N1CCOCC1` (stereo not drawn): the “activity, negative = inhibition” value was -8.52%.
On to `CC(C)CCC[C@@H](C)[C@H]1CC[C@H]2[C@@H]3CC=C4C[C@@H](O)CC[C@]4(C)[C@H]3CC[C@]12C`, for which the “activity, negative = inhibition” value was 2.12%.
Take `CS(=O)(=O)OCC(O)C(O)COS(C)(=O)=O` (stereo not drawn): the “activity, negative = inhibition” value was -4.57%.
As to `NCC[C@H](O)C(=O)N[C@@H]1C[C@H](N)[C@@H](O[C@H]2O[C@H](CN)CC[C@H]2N)[C@H](O)[C@H]1O[C@H]1O[C@H](CO)[C@@H](O)[C@H](N)[C@H]1O`, the “activity, negative = inhibition” value was -5.35%.
Still for that read-out and setting: with `OCC(O)CO` the figure was -1.16%; with `CCOc1ccc(NC(=S)Nc2ccc(OCC)cc2)cc1`, -7.91%; with `CCOC(=O)c1cc(-c2ccccc2)nc2ccc(C)cc12`, -4.14%.
For the molecule `OCl`, the “activity, negative = inhibition” value was 0.937%.
The same measure, in the same setting: with `CCc1ncnc2cc(OC)c(OC)cc12` the figure was -12.3%.

In another experiment the test system is HB3. The description is as above. Conditions: P. falciparum in erythrocytes, SYBR Green DNA, 72 h; series mostly up to 28.7 µM; activity, negative = inhibition: at the top concentration. In outline: as §1
With `S=C=Nc1ccc(N=C=S)cc1`, the “activity, negative = inhibition” value was -1.59%.
For the molecule `N=C(N)n1cccn1`, the “activity, negative = inhibition” value was -2.77%.
In the case of `Cc1cccc(C)c1NC(=O)NC1=CCCN1C`, the “activity, negative = inhibition” value was 11.2%.
`Cc1cc(-c2ccc(N=Nc3ccc4c(S(=O)(=O)O)cc(S(=O)(=O)O)c(N)c4c3O)c(C)c2)ccc1N=Nc1ccc2c(S(=O)(=O)O)cc(S(=O)(=O)O)c(N)c2c1O`: the “activity, negative = inhibition” value was -8.8%.
Consider `O=P(O)(O)O`, for which the “activity, negative = inhibition” value is 0.647%.
As to `CN(CCO)CC(O)Cn1cnc2c1c(=O)n(C)c(=O)n2C` (stereo not drawn) (tested in a mixture with another compound), the “activity, negative = inhibition” value is -1.75%.
Consider `O=C(O)Cc1cc(I)c(Oc2ccc(O)c(I)c2)c(I)c1`, for which the “activity, negative = inhibition” value was -5.6% [at 12.8 µM].
For the molecule `COC1=C(OC)C(=O)C(C/C=C(\C)CC/C=C(\C)CC/C=C(\C)CC/C=C(\C)CC/C=C(\C)CC/C=C(\C)CC/C=C(\C)CC/C=C(\C)CC/C=C(\C)CCC=C(C)C)=C(C)C1=O`, the “activity, negative = inhibition” value was -0.392%.
Consider `CN=C1C=CC(=C(c2ccc(N(C)C)cc2)c2ccc(N(C)C)cc2)C=C1`, for which the Potency was 1000 nM (active).
In the case of `CCOc1ccc(S(=O)(=O)O)c2cccnc12`, the “activity, negative = inhibition” value is 5.56%.
For the molecule `FC(F)(F)COCC(F)(F)F`, the “activity, negative = inhibition” value is 3.4%.
For `O=C(O)[C@H]1C(=CCO)O[C@H]2CC(=O)N12`, the “activity, negative = inhibition” value is -0.665%.
On to `CC1CC(O)CC(C)(C)C1` (stereo not drawn), for which the “activity, negative = inhibition” value was 3.62%.
For the molecule `Cc1ncc(C[n+]2csc(CCOP(=O)(O)O)c2C)c(N)n1`, the “activity, negative = inhibition” value is -2.69%.
Still for that read-out and setting: under `CCCCO` stands 7.03%; under `CCOC(=S)SSC(=S)OCC`, 2.81%.
Same read-out and setting: with `N[C@H](CC(=O)O)C(=O)O` the figure was -3.61%.
In the case of `CCC(C(=O)NC(N)=O)c1ccccc1` (stereo not drawn), the “activity, negative = inhibition” value is 0.972%.
Still for that read-out and setting: with `CCN(CC)CCOC(=O)c1cccnc1` the figure was -3.95%.
Take `NC(=S)NS(=O)(=O)c1ccc(N)cc1`: the “activity, negative = inhibition” value was 7.7%.
Same read-out and setting: under `COc1cc2c(cc1OC)[C@@H](Cc1cc(OC)c(OC)c(OC)c1)[N+](C)(CCCOC(=O)CC/C=C/CCC(=O)OCCC[N+]1(C)CCc3cc(OC)c(OC)cc3[C@H]1Cc1cc(OC)c(OC)c(OC)c1)CC2` (stereo partly drawn) stands 1.75%.
For `Cc1ncc(COP(=O)(O)O)c(CN)c1O`, the “activity, negative = inhibition” value is 0.261%.
On the same count and under the same terms, with `C[C@H](N)C(=O)N[C@@H](C)P(=O)(O)O` the figure was 6.3%.
On to `CO[C@H]1C[C@@H]2CC[C@@H](C)[C@@](O)(O2)C(=O)C(=O)N2CCCC[C@H]2C(=O)O[C@H]([C@H](C)C[C@@H]2CC[C@@H](OC(=O)C(C)(CO)CO)[C@H](OC)C2)CC(=O)[C@H](C)/C=C(\C)[C@@H](O)[C@@H](OC)C(=O)[C@H](C)C[C@H](C)/C=C/C=C/C=C/1C`, for which the “activity, negative = inhibition” value was -2.86%.
Take `CC1=C(/C=C/C(C)=C/C=C/C(C)=C/C(=O)Oc2c(C)c(C)c3c(c2C)CC[C@@](C)(CCC[C@H](C)CCC[C@H](C)CCCC(C)C)O3)C(C)(C)CCC1`: the “activity, negative = inhibition” value is -7.78%.
On the same count and under the same terms, under `CCCCCCCCCCCCCC(=O)OCC(COP(=O)([O-])OCC[N+](C)(C)C)OC(=O)CCCCCCCCCCCCC` (stereo not drawn) stands 6.7%; under `CC(C)c1ncc([N+](=O)[O-])n1C`, -2.51%.
As to `NC(=O)[C@@H]1CCCN1C(=O)[C@H](Cc1cnc[nH]1)NC(=O)[C@@H]1CCC(=O)N1`, the “activity, negative = inhibition” value was -4.64%.
Same read-out and setting: under `Cc1ccccn1` stands 6.63%; under `Nc1nccs1`, 10.9%; under `O=C(NCCNCC(O)COc1ccc(O)cc1)N1CCOCC1` (stereo not drawn), 1.54%.
For the molecule `CC(C)CCC[C@@H](C)[C@H]1CC[C@H]2[C@@H]3CC=C4C[C@@H](O)CC[C@]4(C)[C@H]3CC[C@]12C`, the “activity, negative = inhibition” value was -1.33%.
Turning to `CS(=O)(=O)OCC(O)C(O)COS(C)(=O)=O` (stereo not drawn), the “activity, negative = inhibition” value is -7.03%.
For the molecule `NCC[C@H](O)C(=O)N[C@@H]1C[C@H](N)[C@@H](O[C@H]2O[C@H](CN)CC[C@H]2N)[C@H](O)[C@H]1O[C@H]1O[C@H](CO)[C@@H](O)[C@H](N)[C@H]1O`, the “activity, negative = inhibition” value was 2.09%.
As for `OCC(O)CO`, the “activity, negative = inhibition” value was 5.23%.
As for `CCOc1ccc(NC(=S)Nc2ccc(OCC)cc2)cc1`, the “activity, negative = inhibition” value is 3.44%.
For the molecule `CCOC(=O)c1cc(-c2ccccc2)nc2ccc(C)cc12`, the “activity, negative = inhibition” value was 4.16%.
Regarding `OCl`, the “activity, negative = inhibition” value was 8.67%.
For the molecule `CCc1ncnc2cc(OC)c(OC)cc12`, the “activity, negative = inhibition” value was -0.778%.
